Assay outcomes deposited in PubChem BioAssay by National Center for Advancing Translational Sciences (NCATS).
Many of the other results were omitted from the sample, so hits are more common in it than they were.
Methyltransferases: Primary Screen for Target Class Profiling of Small Molecule Inhibitors of Methyltransferases | calls only at 40 µM | purified enzyme, MTase-Glo SAH luminescence; stronger effect = lower value | AID 1745853, 2022 | actives 3.9% (n = 25,000); call rule not given here
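Each enzyme was assayed with SAM and its substrate. SAH formation detected by MTase-Glo luminescence; single-point 40 uM screen[…].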
Active calls of the source: *; i = inactive; + = active, no number; ! = repeats disagree. On the % scale 0 is the no-effect control and ±100 the full control effect.

SMILES	Methyltransferases
O=C1CSc2ccccc2N1Cc1cccc(C(F)(F)F)c1	+
CCCC1c2cccn2CCN1C(=O)Nc1ccccc1C(F)(F)F (stereo not drawn)	+
CCN(CC)CC(O)CN1CCn2c3c(c4cc(C)ccc42)CCCC31 (stereo not drawn)	i
COC(C)(C)CCn1nc(Nc2c(C)cccc2C)c2cnc(Nc3ccc(OCCN4CCCC4)c(F)c3)nc21	+
O=C(CCc1nnc2n(Cc3ccc(F)cc3)c(=O)c3ccccc3n12)NCCC1=CCCCC1	i
CCCn1c(=O)c2ccc(C(=O)NC3CCCCC3)cc2n2c(=O)n(CC(=O)NC3CCCC3)nc12	i
FC(F)Oc1ccccc1CN(CC1CCN(C2CCCC2)CC1)CC1CCCO1 (stereo not drawn)	i
CCN(CC)CCNC(=O)CCCc1nnc2n3nc(-c4ccccc4)nc3c3ccccc3n12	+
O=C(CCc1nnc2n(Cc3ccc(Cl)cc3)c(=O)c3ccccc3n12)NC1CC1	i
COc1ccc(C2(C(=O)N3CCOCC3)CCOCC2)cc1	i
CCC(C)NC(=O)c1ccc2c(=O)n(C)c3nn(CC(=O)NCc4ccccc4)c(=O)n3c2c1 (stereo not drawn)	i
CCN(CC)CCCN1C(=O)c2cc3occc3n2CC1(C)C(=O)NC1CCCCCC1 (stereo not drawn)	i
Cc1ccc(C)c(N2CCN(C(=O)c3ccc4c(=O)[nH]c5c(C(=O)NC(C)C)sc(=S)n5c4c3)CC2)c1	+
O=C1C[C@@H](c2ccc(O)cc2)Oc2cc(O)ccc21	i
COc1ccc(-c2nnc3n(Cc4ccc(F)cc4)c(=O)c4ccccc4n23)c(OC)c1	i
CNC1CCC(N(Cc2cccc(-c3ccncc3)c2)C(=O)c2sc3c(F)ccc(F)c3c2Cl)CC1 (stereo not drawn)	+!
CC(C)[C@H]1CCC(CO)=C[C@@H]1/C=C(\CO)C(=O)O	i
Cc1ccc(CN2CC(Cn3c(C)cnc3-c3ccncc3)C2)o1	i
c1ccc(-c2ncc(CN3CCN(c4ncccn4)CC3)[nH]2)cc1	i
Cc1ccc(CN2CC(N(CC3CC3)C3CCOCC3)C2)cc1	i
COCCCNC(=O)c1cnc2c(c1)N(C(=O)Cc1cn(C)c3ccccc13)CCC2	i
CCCSCCCN1C(=O)c2cc3sccc3n2CC1(C)C(=O)NC1CCCCCC1 (stereo not drawn)	i
O=C(NCc1cccc(Cl)c1)c1sc(=S)n2c1[nH]c(=O)c1cc3c(cc12)OCO3	+
Cc1cc2c(cc1S(=O)(=O)Nc1ccc(F)cc1)n(C)c(=O)n2C	i
CC(C)c1nc(-c2ccc(NC(=O)Nc3cccc(C(F)(F)F)c3)c3ccccc23)c2c(N)nccn12	+
SMILES	Methyltransferases
Cc1ccc(CNC(=O)N2CCn3cccc3C2C(C)C)cc1 (stereo not drawn)	i
COc1cc2c(Nc3ccc(Cl)c(Cl)c3F)ncnc2cc1OCC1C[C@@H]2CN(C)C[C@@H]2C1 (stereo partly drawn)	+
COc1ccc(CNC(=O)C2(C)Cn3cnc(C(=O)N4CCc5ccccc54)c3C(=O)N2C2CC2)cc1 (stereo not drawn)	i
C[C@@H]1O[C@@H](O[C@H]2[C@H](O)[C@@H](O)[C@H](OC(=O)[C@]34CCC(C)(C)C[C@H]3C3=CCC5[C@@]6(C)CC[C@H](O[C@@H]7O[C@H](C(=O)O)[C@@H](O)[C@H](O)[C@H]7O)C(C)(C)C6CC[C@@]5(C)[C@]3(C)CC4)O[C@@H]2CO)[C@H](O)[C@H](O)[C@H]1O (stereo partly drawn)	i
OCCCNc1cc(-c2ccnc(Nc3cccc(Cl)c3)n2)ccn1	+
Cc1cccc(N2CCN(C(=O)c3ccc4c(=O)[nH]c5c(C(=O)NC6CCCC6)sc(=S)n5c4c3)CC2)c1C	i
Cc1ccc(Cl)cc1NS(=O)(=O)c1ccc2c(c1)n(C)c(=O)n2C	i
Cc1ccc(C(=O)Cn2nc3n(CCC(C)C)c(=O)c4ccccc4n3c2=O)c(C)c1	i
CC(C)CCN1C[C@@H]2C[C@H]1C(=O)N(Cc1cccnc1)c1ccccc1O2	i
COCCN1CCCC1c1nc(C2CN(S(=O)(=O)c3cccc(OC)c3)C2)no1 (stereo not drawn)	i
C[C@@H]1O[C@@H](O[C@@H]2[C@@H](O)[C@H](O[C@H]3[C@H](O[C@H]4CC[C@@]5(C)C(CC[C@]6(C)C5CC=C5[C@@H]7CC(C)(C)CC[C@]7(C(=O)O[C@@H]7O[C@H](CO)[C@@H](O)[C@H](O)[C@H]7O)CC[C@]56C)C4(C)C)O[C@H](C(=O)O)[C@@H](O)[C@@H]3O)OC[C@H]2O)[C@H](O)[C@H](O)[C@H]1O (stereo partly drawn)	i
O=c1c2ccccc2n2c(=O)n(Cc3ccccc3Cl)nc2n1CCc1ccccc1	i
O=C(Cn1ccc2cc(S(=O)(=O)N3CCCCC3)ccc21)NCCc1ccco1	i
CC(C)CCn1c(=O)c2ccccc2n2c(CCC(=O)NCCCN3CCOCC3)nnc12	i
O=C(NCCc1ccccc1)c1ccc2c(c1)n(Cc1cccc(F)c1)c(=O)c1ccnn12	i
CCC/C=C/C=C/C1CC(O)C(O)C(=O)C1CO (stereo not drawn)	i
Oc1ccc2ccccc2c1SSc1c(O)ccc2ccccc12	+
C=CC(=O)Nc1ccc(CN2C(=O)N(c3cc(OC)cc(OC)c3)Cc3cnc(Nc4ccc(N5CCN(C)CC5)cc4)nc32)cc1	+
O=C(CCCc1nnc2n3nc(-c4ccccc4)nc3c3ccccc3n12)NCCN1CCCC1	+
CCOCCCNC(=O)C1c2c(n(C)c3ccccc23)SCC(=O)N1c1ccc(C(C)C)cc1 (stereo not drawn)	i
CCCn1c(=O)c2ccc(C(=O)NC3CCCC3)cc2n2c(=O)n(Cc3ccc(Cl)cc3)nc12	i
CCC1c2ccc(C)n2CCN1C(=O)Nc1ccc(C)c(C)c1 (stereo not drawn)	i
O=C(COCC(=O)N1CCN(C(c2ccccc2)c2ccccc2)CC1)Nc1ccc(Cl)cc1C(=O)O	+
CCc1ccccc1N1C(=O)c2c(C(=O)OC)ncn2CC1(C)C(=O)NC1CCCCCC1 (stereo not drawn)	i
COc1cccc(CN2C(=O)c3cc4occc4n3CC2(C)C(=O)NC2CCCCCC2)c1OC (stereo not drawn)	i
SMILES	Methyltransferases
CC1=C2C[C@@]3(C)C(CCC[C@@H]3C)C(O)C2OC1=O (stereo partly drawn)	i
CCOc1ccc(CNC(=O)c2cc3n(n2)CC(C)(C(=O)NC2CCCCC2)N(C)C3=O)cc1 (stereo not drawn)	i
COc1ccc(NC(=O)Cn2nc3nc(Nc4ccc(F)cc4)ccn3c2=O)cc1F	i
CC1CCC2(C)C(CC(O)C(O)C23CO3)C1(C)CCC1=CC(=O)OC1O (stereo not drawn)	i
COCCC1(N(C)C)CCN(S(=O)(=O)c2cc(OC)ccc2OC)CC1	i
CN1CCN(C(CN)C2CCCCC2)CC1 (stereo not drawn)	i
COc1ccc(CNC(=O)C2(C)Cn3cnc(C(=O)NC4CCCCC4)c3C(=O)N2C2CC2)cc1 (stereo not drawn)	i
CC(C)OCCCn1c(=O)c2ccccc2n2c(=O)n(Cc3ccccc3Cl)nc12	i
c1ccc(-c2oc3ncnc(NC[C@@H]4CCCO4)c3c2-c2ccccc2)cc1	+
